Where “and” joins values, the source holds several entries; their conditions need not be identical. Identical values can stand only once. Inconclusive results are not listed. A call without a number means that no potency is given here. Calls of active or inactive are those of the source. The call rests on the fitted dose curve.
Potency means the concentration at half of the fitted maximal effect.

The test is described as follows: qHTS assay to identify small molecule agonists of H2AX - cell viability counter screen (AID 1224847). Further: nearly all actives have a fitted effect of over 30% in size. The settings on record: CHO-K1 viability, CellTiter-Glo luminescence, 3 h; series mostly up to 154 µM. The source says: National Center for Advancing Translational Sciences [NCATS]
NIH Chemical Genomics Center [NCGC]
U.S. Environmental Protection Agency [EPA]
National Institutes of Environmental Health Sciences [NIEHS]
National Toxicology Program [NTP]
U.S. Food and Drug Administration [FDA]
HTRF phospho-H2AX (Ser139) assay (Cisbio Bioassays, US) enables the quantitative detection of the histone variant H2AX when phosphorylated on serine 139. When double-stranded DNA breaks, either by ionizing radiation or endogenous physiological processes, H2AX becomes phosphorylated at Ser139. This phospho-Ser139 serves as a sensitive biomarker for the detection of such breaks, localizing the site of DNA repair. So, HTRF phospho-H2AX Ser139 is a pertinent assay to study genome stability, the cell cycle, DNA repair, and it serves as a biomarker for cancer, and to understand aging. Wild type CHO-K1 cells were used to identify the inducers of Phospho-H2AX Ser 139 from the Tox21 compound collections. Also cytotoxicity of the Tox21 10K compound library against the CHO-K1 cell line was tested by measuring the cell viability using CellTiter-Glo assay (Promega, Madison, WI).
Tox21 Assay Protocol Summary:
The CHO-K1 cells suspended in culture medium containing 10% FBS were dispensed at 1000 cells/ 3 ul/well in 1536-well white wall/solid bottom plates (Greiner Bio-One North America, NC) using a Multidrop Combi (Thermo Fisher Scientific Inc., Waltham, MA). After the assay plates were incubated at 37C overnight, 23 nl of compounds at 15 concentrations (from 5-48 columns) or positive control (from 1 to 4 columns) were transferred to the assay plates using a Pintool station (Wako, San Diego, CA) into each well resulting in a final DMSO concentration of 0.76%. After 3hr incubation at 37C, 3 uL/well CellTiter-Glo luminescent cell viability reagent (Promega Corporation, Madison, WI) was added using a Flying Reagent Dispenser (FRD) (Aurora Discovery, CA). After incubation at room temperature for 30 min, the luminescence intensity was read using a ViewLux plate reader (PerkinElmer, Waltham, MA).
(In general: In qHTS, concentration-response curves come from the screen itself.)
Regarding `COC(=O)c1ccc(O)cc1`, the Potency entry is “inactive”.
Consider `NC(=O)N/N=C/c1ccc([N+](=O)[O-])o1`, for which the Potency result was “inactive”.
In the case of `CCN(CC)CCOC(=O)c1ccc(N)cc1`, the Potency result is “inactive”.
On to `CN(C)C=O`, for which the Potency entry is “inactive”.
With `CC(=O)/C=C/C1=C(C)CCCC1(C)C`, the Potency result is “inactive”.
For the compound `C#C[C@]1(O)CC[C@H]2[C@@H]3CCc4cc(O)ccc4[C@H]3CC[C@@]21C`, the Potency was 100 µM (active) and 61.9 µM (active).
As for `C[C@]12CC[C@@H]3c4ccc(O)cc4CC[C@H]3[C@@H]1CCC2=O`, the entry is “inactive”; as for `CCCCCCCC(=O)OCC(O)CO` (stereo not given), “inactive”.
As to `COc1ccc(O)cc1`, the Potency entry was “inactive”.
As for `Cc1cccc2ccccc12`, the entry is “inactive”.
On to `NC(=O)c1ccc([N+](=O)[O-])cc1Cl`, for which the Potency result is “inactive”.
Regarding `CCCCOC(=O)CCCCCCCCC(=O)OCCCC`, the Potency result was “inactive”.
Consider `O=C1CCCCCN1`, for which the Potency entry is “inactive”.
With `CC1=C(/C=C/C(C)=C/C=C/C(C)=C/C(=O)O)C(C)(C)CCC1`, the Potency result was “inactive”.
Consider `CCCCCCCCCCCCCC(=O)OC(C)C`, for which the Potency entry was “inactive”.
For the compound `N[C@@H](Cc1c[nH]c2ccccc12)C(=O)O`, the Potency result is “inactive”.
As for `Oc1cccc(O)c1`, the Potency result was “inactive”.
Regarding `O=C1OC(c2ccc(O)cc2)(c2ccc(O)cc2)c2ccccc21`, the Potency entry was “inactive”.
In the case of `OC[C@@H](O)[C@@H](O)[C@H](O)[C@H](O)CO`, the Potency result was “inactive”.
Regarding `Cc1c(N(C)CS(=O)(=O)O)c(=O)n(-c2ccccc2)n1C`, the Potency result was “inactive”.
Consider `O=C(O)CCCCC1CCSS1` (stereo not given), for which the Potency result was “inactive”.
Take `CCOC(=O)C(C)(C)Oc1ccc(Cl)cc1`: the Potency entry was “inactive”.
As for `CN/C(=C\[N+](=O)[O-])NCCSCc1ccc(CN(C)C)o1`, the entry is “inactive”; as for `N[C@@H](Cc1c[nH]c2ccc(O)cc12)C(=O)O`, “inactive”; as for `CC(C)CC(C)CC(O)CC(C)C` (stereo not given), “inactive”.
As to `OCCCc1ccccc1`, the Potency entry was “inactive”.
Turning to `CC(O)COc1ccccc1` (stereo not given), the Potency entry was “inactive”.
As for `Nc1cccc(N)c1`, the entry is “inactive”.
`CCOCCO`: the Potency entry was “inactive”.
On to `CC(C)(C)NCC(O)c1ccc(O)c(CO)c1` (stereo not given), for which the Potency result was “inactive”.
As for `CC(C)=CCC/C(C)=C/CO`, the entry is “inactive”.
As to `CC(=O)Oc1ccccc1C(=O)O`, the Potency result was “inactive”.
Regarding `NC(=O)NO`, the Potency entry was “inactive”.
On to `NC(N)=NC(N)=NCCc1ccccc1`, for which the Potency result was “inactive”.
As for `CCn1cc(C(=O)O)c(=O)c2ccc(C)nc21`, the entry is “inactive”; as for `CC1(C)O[C@@H]2[C@@H](CO[C@@]3(COS(N)(=O)=O)OC(C)(C)O[C@@H]23)O1`, “inactive”; as for `CCCCNC(=O)NS(=O)(=O)c1ccc(N)cc1`, “inactive”.
As to `COc1ccccc1O`, the Potency result is “inactive”.
As for `C[C@]12C[C@H](O)[C@H]3[C@@H](CCC4=CC(=O)CC[C@@]43C)[C@@H]1CC[C@@H]2C(=O)CO`, the entry is “inactive”; as for `COC(=O)c1ccc(C=O)cc1`, “inactive”.
